Results as given in the supplement of paper PMC6555819.

Tests used:
Assay in all cases: PBM binding z-score (relative to random genomic background probes); higher = stronger binding; sequences stand for … in GC…GCGATTGACAGCGTAGAATGAAGG
[1] = system: RARb homodimer (NR concentration 270 nM)
Method in brief: (§1)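 Custom Agilent 4×180K protein-binding microarrays carried double-stranded probes, each with a 34-nt variable region. These regions held direct-repeat seeds, single-nucleotide variants, half-site ablations and random human genomic background sequences. Ligand-free nuclear receptor dimers were incubated on the arrays for 1 h, antibodies against each partner (one per run) detected binding, and scanned fluorescence was regression-normalized. Binding z-scores take the random background probes as reference.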

[2] = system: RARg:RXRa (NR concentration 270 nM, RXRa partner concentration 90 nM)
Method in brief: as §1

[3] = system: RARg homodimer (NR concentration 270 nM)
Method in brief: as §1

[4] = system: RXRa DBDmut IVT, anti-RXR (DBD mutation: RXRa K156A/R161A, NR concentration 90 nM)
Method in brief: as §1

[5] = system: RXRa homodimer (NR concentration 180 nM)
Method in brief: as §1

[6] = system: THRa:RXRa (NR concentration 90 nM, RXRa partner concentration 90 nM)
Method in brief: as §1

[7] = system: THRa homodimer (NR concentration 90 nM)
Method in brief: as §1

[8] = system: VDR homodimer (NR concentration 270 nM)
Method in brief: as §1

CCTACTGGGTCAAAAAGGTCATTGATGCCGATAA
PBM binding z-score [1]: 5.05 | PBM binding z-score [2]: 6.12 | PBM binding z-score [3]: 5.84 | PBM binding z-score [4]: 1.56 | PBM binding z-score [5]: 6.62 | PBM binding z-score [6]: 3.76 | PBM binding z-score [7]: 1.1 | PBM binding z-score [8]: 4.79

ACTAGTTGGTCAGCTGATGTCACACACAATTCGG
PBM binding z-score [1]: 1.06 | PBM binding z-score [2]: 0.65 | PBM binding z-score [3]: 1.08 | PBM binding z-score [4]: 0.494 | PBM binding z-score [5]: 0.485 | PBM binding z-score [6]: 1.29 | PBM binding z-score [7]: 0.161 | PBM binding z-score [8]: 0.144

GCGCGGAGGACAAGGTCAGAGCTTTGTCCGTAGA
PBM binding z-score [1]: 2.99 | PBM binding z-score [2]: 3.09 | PBM binding z-score [3]: 3.32 | PBM binding z-score [4]: 0.639 | PBM binding z-score [5]: 2.43 | PBM binding z-score [6]: 2.89 | PBM binding z-score [7]: 1.33 | PBM binding z-score [8]: 0.885

ATCTCTAGGTAAAGGTTCAGTGAATCCCGAGGAT
PBM binding z-score [1]: 1.24 | PBM binding z-score [2]: 1.03 | PBM binding z-score [3]: 1.05 | PBM binding z-score [4]: 0.869 | PBM binding z-score [5]: 1.01 | PBM binding z-score [6]: 1.1 | PBM binding z-score [7]: 0.351 | PBM binding z-score [8]: 1.99

AGAATGATGTTATTAAGATCAGGGAATTGCGGTC
PBM binding z-score [1]: -0.502 | PBM binding z-score [2]: 0.0118 | PBM binding z-score [3]: 0.00602 | PBM binding z-score [4]: -0.521 | PBM binding z-score [5]: 0.203 | PBM binding z-score [6]: 0.093 | PBM binding z-score [7]: -0.511 | PBM binding z-score [8]: -0.127

TCTGCTAGGACAGTTGGTCAGCTAACGAGCTGCC
PBM binding z-score [1]: -0.304 | PBM binding z-score [2]: -0.493 | PBM binding z-score [3]: -0.356 | PBM binding z-score [4]: -0.0894 | PBM binding z-score [5]: -0.639 | PBM binding z-score [6]: -0.274 | PBM binding z-score [7]: -0.784 | PBM binding z-score [8]: -1.13

TCGAGTAGGTTACCAATGGAGCATTCAGCTTTCT
PBM binding z-score [1]: -0.304 | PBM binding z-score [2]: 0.18 | PBM binding z-score [3]: 0.258 | PBM binding z-score [4]: 0.293 | PBM binding z-score [5]: 0.319 | PBM binding z-score [6]: -0.213 | PBM binding z-score [7]: -0.898 | PBM binding z-score [8]: -0.759

CTACCAAGGTTAACAAGGTCGTTGATTACTATTC
PBM binding z-score [1]: 2.69 | PBM binding z-score [2]: 2.82 | PBM binding z-score [3]: 2.39 | PBM binding z-score [4]: 2.35 | PBM binding z-score [5]: 2.98 | PBM binding z-score [6]: 3.39 | PBM binding z-score [7]: 1.93 | PBM binding z-score [8]: 3.98

TCTAGCAGGCCAGAGCGTCACTCAAGAGGTACGG
PBM binding z-score [1]: -0.99 | PBM binding z-score [2]: -0.32 | PBM binding z-score [3]: -0.282 | PBM binding z-score [4]: -0.0985 | PBM binding z-score [5]: -0.0625 | PBM binding z-score [6]: -1.43 | PBM binding z-score [7]: -1.22 | PBM binding z-score [8]: -0.792

GCGACTGGGGCAAAGCAGGTTAGCATAAGGTTGG
PBM binding z-score [1]: 0.654 | PBM binding z-score [2]: 0.256 | PBM binding z-score [3]: 0.429 | PBM binding z-score [4]: -0.341 | PBM binding z-score [5]: 0.0651 | PBM binding z-score [6]: 2.28 | PBM binding z-score [7]: -0.225 | PBM binding z-score [8]: -0.542

GCTAGTTGGTCAGTAAAAGGTCACAAACCGGTCG
PBM binding z-score [1]: 4.94 | PBM binding z-score [2]: 4.99 | PBM binding z-score [3]: 4.28 | PBM binding z-score [4]: 0.203 | PBM binding z-score [5]: 4.8 | PBM binding z-score [6]: 3.32 | PBM binding z-score [7]: 1.15 | PBM binding z-score [8]: 1.71

TCTCGGAGGACACGAAAGGACAGAGCTCGACATC
PBM binding z-score [1]: 1.82 | PBM binding z-score [2]: 1.33 | PBM binding z-score [3]: 2.48 | PBM binding z-score [4]: 0.518 | PBM binding z-score [5]: 0.152 | PBM binding z-score [6]: 2.23 | PBM binding z-score [7]: 0.669 | PBM binding z-score [8]: -0.424

CGTCAGAGTTCAACTAAGGTAACGTAAAGCACGC
PBM binding z-score [1]: 3.58 | PBM binding z-score [2]: 5.39 | PBM binding z-score [3]: 6.02 | PBM binding z-score [4]: 4.87 | PBM binding z-score [5]: 5.49 | PBM binding z-score [6]: 5.18 | PBM binding z-score [7]: 1.68 | PBM binding z-score [8]: 4.58

TAACCAAGGTGAAGGTCGTTGATCCCTCTGTAGA
PBM binding z-score [1]: 1.83 | PBM binding z-score [2]: 1.4 | PBM binding z-score [3]: 1.38 | PBM binding z-score [4]: 0.174 | PBM binding z-score [5]: 1.87 | PBM binding z-score [6]: 2.32 | PBM binding z-score [7]: 0.878 | PBM binding z-score [8]: 0.809

GGAACGAGGGCATTCGAGTTGATAACATGGCGAT
PBM binding z-score [1]: 0.66 | PBM binding z-score [2]: 1.41 | PBM binding z-score [3]: 1.74 | PBM binding z-score [4]: 3.17 | PBM binding z-score [5]: 1.08 | PBM binding z-score [6]: 3.37 | PBM binding z-score [7]: -0.138 | PBM binding z-score [8]: 3.48

CCTTACGGGTCACTGACAGGTTATTGCATTTGGA
PBM binding z-score [1]: 3.24 | PBM binding z-score [2]: 5.55 | PBM binding z-score [3]: 4.57 | PBM binding z-score [4]: 1.94 | PBM binding z-score [5]: 5.07 | PBM binding z-score [6]: 2.92 | PBM binding z-score [7]: 0.504 | PBM binding z-score [8]: 1.45

CGAACTTGGTCATCCAGGACAGTGAATACATTGA
PBM binding z-score [1]: 0.498 | PBM binding z-score [2]: 0.874 | PBM binding z-score [3]: 1.24 | PBM binding z-score [4]: 0.427 | PBM binding z-score [5]: 0.551 | PBM binding z-score [6]: 1.91 | PBM binding z-score [7]: 1.02 | PBM binding z-score [8]: 0.3

CCTAGCAGGCCAGGGTCAATCAAGCATTTCGCTT
PBM binding z-score [1]: 2.92 | PBM binding z-score [2]: 3.32 | PBM binding z-score [3]: 2.33 | PBM binding z-score [4]: 0.381 | PBM binding z-score [5]: 4.06 | PBM binding z-score [6]: 3.05 | PBM binding z-score [7]: 0.553 | PBM binding z-score [8]: 1.07

CCTGCTAGGTCATGGTTAGCTAATCTACAGTATG
PBM binding z-score [1]: 2.79 | PBM binding z-score [2]: 4.02 | PBM binding z-score [3]: 4.34 | PBM binding z-score [4]: 1.43 | PBM binding z-score [5]: 2.52 | PBM binding z-score [6]: 2.99 | PBM binding z-score [7]: 1.03 | PBM binding z-score [8]: -0.043

TCATATAGGTAACCAGGTGAAAGTCCGTAAGTTA
PBM binding z-score [1]: 0.957 | PBM binding z-score [2]: 0.558 | PBM binding z-score [3]: 0.452 | PBM binding z-score [4]: 1.38 | PBM binding z-score [5]: 1.25 | PBM binding z-score [6]: 1.73 | PBM binding z-score [7]: 1.05 | PBM binding z-score [8]: 0.27

CCTACTGGGCCATCAAGTCATTGATATCAACGTT
PBM binding z-score [1]: 0.27 | PBM binding z-score [2]: 0.122 | PBM binding z-score [3]: 0.368 | PBM binding z-score [4]: 0.0115 | PBM binding z-score [5]: -0.103 | PBM binding z-score [6]: -0.116 | PBM binding z-score [7]: -0.0575 | PBM binding z-score [8]: -0.205

ATACCAAGGTGATCGTGAGGTCGTGGATACTAAC
PBM binding z-score [1]: 1.77 | PBM binding z-score [2]: 2.71 | PBM binding z-score [3]: 0.919 | PBM binding z-score [4]: 0.217 | PBM binding z-score [5]: 2.04 | PBM binding z-score [6]: 3.62 | PBM binding z-score [7]: 2.99 | PBM binding z-score [8]: 1.78

TAGCCTGGGTCATTGGGCCAGTATAGTACGCATC
PBM binding z-score [1]: 2.47 | PBM binding z-score [2]: 3.67 | PBM binding z-score [3]: 3.47 | PBM binding z-score [4]: 0.363 | PBM binding z-score [5]: 3.04 | PBM binding z-score [6]: 1.99 | PBM binding z-score [7]: -0.547 | PBM binding z-score [8]: 0.472

ACAATGAGGTTACCAAAGATCAGGGAAACGCTTG
PBM binding z-score [1]: 1.14 | PBM binding z-score [2]: 2.27 | PBM binding z-score [3]: 2.07 | PBM binding z-score [4]: 1.4 | PBM binding z-score [5]: 2.9 | PBM binding z-score [6]: 2.77 | PBM binding z-score [7]: 1.14 | PBM binding z-score [8]: 0.706

AGAATGAGGATATTAAGATCAGGGAATTGCGGTC
PBM binding z-score [1]: -0.295 | PBM binding z-score [2]: 0.0101 | PBM binding z-score [3]: 0.354 | PBM binding z-score [4]: 0.0131 | PBM binding z-score [5]: 0.0885 | PBM binding z-score [6]: 0.447 | PBM binding z-score [7]: -0.112 | PBM binding z-score [8]: 0.17

ATATGTAGGTTTCATCCGGGTCATTCAGGCTATG
PBM binding z-score [1]: 2.53 | PBM binding z-score [2]: 1.62 | PBM binding z-score [3]: 0.901 | PBM binding z-score [4]: 1.35 | PBM binding z-score [5]: 2.07 | PBM binding z-score [6]: 3.22 | PBM binding z-score [7]: 2.18 | PBM binding z-score [8]: 3.21

ACTAGCAGGCCAAATTTGGGTCACTCAAACAAAG
PBM binding z-score [1]: 2.36 | PBM binding z-score [2]: 2.39 | PBM binding z-score [3]: 1.39 | PBM binding z-score [4]: 0.0631 | PBM binding z-score [5]: 0.936 | PBM binding z-score [6]: 2.45 | PBM binding z-score [7]: 0.758 | PBM binding z-score [8]: -0.0164

TAGCCTAGGTCAGATCGGGCCAATATACGCTATA
PBM binding z-score [1]: 2.28 | PBM binding z-score [2]: 2.9 | PBM binding z-score [3]: 3.4 | PBM binding z-score [4]: -0.355 | PBM binding z-score [5]: 1.51 | PBM binding z-score [6]: 4.32 | PBM binding z-score [7]: 0.165 | PBM binding z-score [8]: -0.261
